The nature of assay [1]: qHTS assay to identify aromatase inhibitors - cell viability counter screen (AID 743084).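 Note: cells stimulated with testosterone during compound exposure; nearly all actives have a fitted effect of over 55% in size.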 Note: potency is the fitted concentration of half-maximal effect. A general note: qHTS replaces the single test concentration by a dilution series.
The target in assay [2] is Aryl hydrocarbon receptor (Homo sapiens) (UniProt P35869). Kind of assay: qHTS assay to identify small molecule that activate the aryl hydrocarbon receptor (AhR) signaling pathway (AID 743085).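 For activation: HG2L7.5c1 human HepG2 liver cells with stably integrated DRE-driven firefly reporter; series mostly up to about 70 µM.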 Note: nearly all actives have a fitted effect of over 15% in size. Note: potency is the fitted concentration of half-maximal effect. A digest of the protocol: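 Stably transfected human liver carcinoma cells (HG2L7.5c1; 20 DRE-firefly luciferase) were incubated 5 h, dosed, and kept 24 h at 37C. Agonism was scored from increased luciferase luminescence.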
Sequence of Aryl hydrocarbon receptor (Homo sapiens) (P35869 whole entry, looked up): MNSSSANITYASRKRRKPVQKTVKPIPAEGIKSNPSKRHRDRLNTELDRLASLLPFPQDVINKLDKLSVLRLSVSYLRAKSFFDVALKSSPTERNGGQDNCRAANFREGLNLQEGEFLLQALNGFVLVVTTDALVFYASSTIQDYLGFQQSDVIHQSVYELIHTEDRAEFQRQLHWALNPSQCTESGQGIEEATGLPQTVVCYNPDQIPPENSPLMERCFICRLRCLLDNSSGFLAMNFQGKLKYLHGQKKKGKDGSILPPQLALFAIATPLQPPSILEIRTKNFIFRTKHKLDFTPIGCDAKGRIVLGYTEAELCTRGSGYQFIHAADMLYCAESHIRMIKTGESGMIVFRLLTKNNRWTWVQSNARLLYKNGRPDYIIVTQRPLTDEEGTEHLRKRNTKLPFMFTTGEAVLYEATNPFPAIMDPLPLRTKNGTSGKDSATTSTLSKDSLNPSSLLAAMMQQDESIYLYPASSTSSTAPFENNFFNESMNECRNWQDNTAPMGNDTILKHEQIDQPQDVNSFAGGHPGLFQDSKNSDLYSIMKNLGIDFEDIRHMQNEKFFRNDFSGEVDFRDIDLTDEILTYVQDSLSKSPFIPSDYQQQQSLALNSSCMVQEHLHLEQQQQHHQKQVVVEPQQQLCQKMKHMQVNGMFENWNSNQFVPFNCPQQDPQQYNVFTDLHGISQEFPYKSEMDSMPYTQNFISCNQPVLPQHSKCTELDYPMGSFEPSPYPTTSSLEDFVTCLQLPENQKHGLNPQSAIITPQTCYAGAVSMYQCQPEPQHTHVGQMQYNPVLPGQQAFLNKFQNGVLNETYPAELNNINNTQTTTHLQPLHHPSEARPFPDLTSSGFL

Assay [3] can be described thus: qHTS assay to identify small molecule that activate the aryl hydrocarbon receptor (AhR) signaling pathway - cell viability counter screen (AID 743086).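 For viability change, negative = cytotoxic: HepG2 liver cells carrying the AhR DRE luciferase reporter; series mostly up to about 70 µM.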 Note: nearly all actives have a fitted effect of over 45% in size. Note: potency is the fitted concentration of half-maximal effect. A digest of the protocol:
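Cytotoxicity counter screen: CellTiter-Fluor signal (30 min, 37 C) in 4000 HepG2 cells/well carrying the DRE-luciferase reporter, following 24 h compound exposure at 37 C.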

In assay [4] the target is Peroxisome proliferator-activated receptor gamma (Homo sapiens) (UniProt P37231). Kind of assay: qHTS assay to identify small molecule agonists of the peroxisome proliferator-activated receptor gamma (PPARg) signaling pathway (AID 743094; active = well fitted activation curve with a large enough effect in the signal ratio in the repeat runs, not every such curve was filed as active; the % refers to the signal ratio; note: potency is the fitted concentration of half-maximal effect). A digest of the protocol: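 Following 5 h plating at 37C, PPARg-bla HEK293H cells receive compound or DMSO for 17 h; fluorescence intensity is recorded after LiveBLAzer B/G loading for 1 h at room temperature.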
Sequence of Peroxisome proliferator-activated receptor gamma (Homo sapiens) (P37231 whole entry, looked up): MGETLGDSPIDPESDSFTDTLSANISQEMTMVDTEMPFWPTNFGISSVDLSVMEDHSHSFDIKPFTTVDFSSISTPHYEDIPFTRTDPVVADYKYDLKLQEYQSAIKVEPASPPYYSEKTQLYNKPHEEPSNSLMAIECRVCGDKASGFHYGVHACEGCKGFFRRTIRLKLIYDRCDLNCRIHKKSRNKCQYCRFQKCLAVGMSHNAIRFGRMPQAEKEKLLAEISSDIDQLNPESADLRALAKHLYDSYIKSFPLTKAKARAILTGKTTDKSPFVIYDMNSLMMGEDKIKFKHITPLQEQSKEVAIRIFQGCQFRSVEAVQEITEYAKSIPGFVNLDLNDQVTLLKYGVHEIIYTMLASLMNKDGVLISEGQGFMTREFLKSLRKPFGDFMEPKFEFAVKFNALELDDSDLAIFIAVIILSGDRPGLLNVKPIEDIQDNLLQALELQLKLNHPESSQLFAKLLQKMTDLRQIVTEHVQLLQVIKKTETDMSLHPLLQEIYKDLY

Assay [5] has the same target. Kind of assay: qHTS assay to identify small molecule antagonists of the peroxisome proliferator-activated receptor gamma (PPARg) signaling pathway (AID 743191; calls by dose curve; note: series mostly up to about 63 µM; nearly all actives have a fitted effect of over 30% in size). A digest of the protocol: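 Beta-lactamase reporter under UAS control in HEK293H PPARg-bla cells; compound treatment 17 h at 37C. Read-out: fluorescence intensity after 1 h room-temperature incubation with LiveBLAzer B/G FRET substrate.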

Assay [6] is described as follows: qHTS assay to identify small molecule antagonists of the peroxisome proliferator-activated receptor gamma (PPARg) signaling pathway - cell viability counter screen (AID 743194). Note: nearly all actives have a fitted effect of over 55% in size. A digest of the protocol:
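Viability was measured as CellTiter-Glo luminescence in GeneBLAzer PPARg UAS-bla HEK293H cells. These cells had been exposed 17 h at 37 C to compounds together with rosiglitazone at 50 nM final, with the beta-lactamase readout taken in the same wells.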

Assay [7] can be described thus: qHTS assay for small molecule agonists of the antioxidant response element (ARE) signaling pathway - cell viability counter screen (AID 743203; calls by dose curve; note: nearly all actives have a fitted effect of over 55% in size). A digest of the protocol: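 Compounds in DMSO were pinned onto ARE-bla HepG2 cells plated 5 hrs earlier at 2,000 cells/well. Sixteen hours later at 37C/5% CO2, CellTiter-Glo was added and luminescence measured after 30 min at room temperature.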

A short description of assay [8]: qHTS assay for small molecule activators of the heat shock response signaling pathway - cell viability counter screen (AID 743209). Note: nearly all actives have a fitted effect of over 50% in size. Put shortly:
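Counter screen for cytotoxicity in HeLa HSE-bla reporter cells. Treatment was 5 h at 37 C; viability was detected by luminescent ATP assay (CellTiter-Glo) in the same wells as the beta-lactamase read.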

Assay [9] in a line: qHTS assay for small molecule activators of the heat shock response signaling pathway (AID 743210; active = well fitted activation curve with a large enough effect in the signal ratio in the repeat runs, with a control signal flat, not every such curve was filed as active; the % refers to the signal ratio;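 note: HeLa cells with beta-lactamase reporter driven by heat shock elements; series mostly up to about 63 µM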). A digest of the protocol:
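HeLa HSE-bla cells, overnight plating; cpd in DMSO 5 h, 37 C; LiveBLAzer B/G FRET substrate 2.5 h RT; fluorescence intensity read.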

A short description of assay [10]: qHTS assay for small molecule agonists of the antioxidant response element (ARE) signaling pathway (AID 743202; active = well fitted activation curve with a large enough effect in the signal ratio in the repeat runs, not every such curve was filed as active; the % refers to the signal ratio). Put shortly: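 Quantitative high-throughput format in HepG2 cells bearing an integrated ARE-beta-lactamase reporter. Compound exposure lasted 16 h at 37 C, and fluorescence was read 2 h after adding LiveBLAzer B/G substrate at room temperature.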

Each structure is given as a SMILES string. Results filed as inconclusive are left out. Values without a mark were called inactive. The source made the active and inactive calls. Unless noted, calls come from the whole dose curve; as a rule, active = well fitted curve in the direction sought with a large enough effect in the repeat runs; inconclusive = weak or mixed curves; inactive = no such curve, though single readings can be large; an effect the other way counts as inactive or inconclusive.
% is set by controls: 0 for no effect and ±100 for the full control effect.

As for `C=Cc1c(C)c2cc3[nH]c(cc4nc(cc5nc(cc1[nH]2)C(C)=C5CCC(=O)O)C(CCC(=O)O)=C4C)c(C)c3C=C`, the Potency result in [1], in assay [2], in [3], in [4], in assay [5] and in assay [6] was “inactive” throughout. The Potency result in assay [7] and in assay [8] was “inactive” throughout.

On to `CC(C)(C)c1ccc(S)cc1`, for which the Potency result in [1], in [2], in [3], in [4], in assay [5] and in assay [6] was “inactive” each time. The Potency result in assay [7] and in [8] was “inactive” in each case.

`Nc1ccc(C(=O)Nc2ccccc2N)cc1`: the Potency result in assay [1], in [3], in [6] and in assay [8] was “inactive” each time. In addition, the Potency was 26.6 µM (active) in [2] and 9.52 µM (active) in assay [4].

`CC[C@H](C)[C@@H](C(=O)O)n1sc2ccccc2c1=O`: the Potency entry in assay [1], in assay [2], in assay [3], in [4], in assay [6] and in assay [7] was “inactive” in each case. Also, the Potency entry in assay [8] is “inactive”. In assay [9], the molecule was classed as inactive.

On to `c1ccc(-c2nc[nH]c2-c2ccccc2)cc1`, for which the Potency result in [1], in [2], in [3], in assay [4], in [5] and in [6] was “inactive” each time. For the same molecule, the Potency result in [7] and in assay [8] was “inactive” in each case. Besides, the call in assay [9] was inactive.

On to `CCCCCC(CO)CCC` (stereo not given), for which the Potency entry in assay [1], in [2], in assay [3], in [4], in assay [6] and in assay [10] was “inactive” each time. Also, the Potency entry in [7] and in assay [8] was “inactive” in each case.

As for `N#Cc1c(F)cccc1F`, the Potency result in assay [1], in assay [2], in assay [3], in assay [4], in assay [6] and in assay [10] was “inactive” each time. The Potency entry in assay [7] and in assay [8] was “inactive” each time. Besides, the call in assay [9] was inactive.

On to `COc1ccc(C(C)=O)cc1`, for which the Potency entry in assay [1], in assay [2], in assay [3], in assay [4], in assay [5] and in assay [6] was “inactive” in each case. The Potency entry in assay [7] and in assay [8] was “inactive” in each case. In addition, the outcome in assay [9] was inactive.

Consider `CC1(C)CCC(C)(C)c2cc(NC(=O)c3ccc(C(=O)O)cc3)ccc21`, for which the Potency entry in assay [1], in [2], in [3], in [4], in assay [6] and in assay [7] was “inactive” throughout. Besides, in [8], the Potency result was “inactive”.

As for `Cn1c(=O)c2c(ncn2CC(O)CO)n(C)c1=O` (stereo not given), the Potency result in assay [1], in [2], in assay [3], in assay [4], in assay [6] and in [10] was “inactive” in each case. In addition, the Potency result in assay [7] and in assay [8] was “inactive” each time. In addition, the result in assay [9] was inactive.

For `O=C(Cl)c1c(Cl)cccc1Cl`, the Potency result in assay [1], in [2], in assay [3], in assay [4], in [6] and in [10] was “inactive” throughout. Moreover, the Potency entry in assay [7] and in [8] was “inactive” throughout. In addition, the outcome in assay [9] was inactive.

As for `NC[C@H]1O[C@H](O[C@H]2[C@H](O)[C@@H](O[C@H]3O[C@H](CO)[C@@H](O)[C@H](N)[C@H]3O)[C@H](N)C[C@@H]2N)[C@H](O)[C@@H](O)[C@@H]1O`, the Potency result in assay [1], in assay [3] and in assay [4] was “inactive” throughout. Further, the activation is 0.116% [at 8.47 µM] in assay [2] and 4.43% [at 8.36 µM] in assay [10]. In addition, the figures for the activity change, negative = cytotoxicity in assay [6] and in assay [8] were -17.2% [at 5.95 µM] and 5.37% [at 5.95 µM], respectively. In addition, the viability change, negative = cytotoxic in [7] was 7.86% [at 8.36 µM].

Take `OCCC1CCCCN1` (stereo not given): the Potency entry in assay [1], in assay [2], in assay [3], in assay [4], in assay [6] and in assay [7] was “inactive” in each case. The Potency entry in assay [8] was “inactive”. Besides, the outcome in [9] was inactive.

`Cc1ccccc1N=Nc1ccc(N=Nc2c(O)ccc3ccccc23)c(C)c1`: the Potency entry in [1], in [3], in assay [4], in assay [5], in assay [6] and in [7] was “inactive” each time. In addition, the Potency entry in [8] is “inactive”. The Potency in [2] was 13.3 µM (active). For the same molecule, the molecule was classed as inactive in [9].

On to `O=C(CCN1CCN2CCCC2C1)N1c2ccccc2Sc2ccc(Cl)cc21` (stereo not given), for which the Potency result in [1], in assay [2], in assay [4], in assay [6], in assay [7] and in [8] was “inactive” in each case. Moreover, the Potency in [3] was 23.7 µM (active). Moreover, in assay [9], the outcome was inactive.

`CC(C)CCCCCCOC(=O)c1ccc(C(=O)OCCCCCCC(C)C)c(C(=O)OCCCCCCC(C)C)c1`: the Potency entry in assay [1], in assay [2], in assay [3], in [4], in [6] and in assay [7] was “inactive” throughout. Also, the Potency result in assay [8] is “inactive”. Further, the molecule was classed as inactive in assay [9].

Take `CCCC(=O)OCC`: the Potency entry in assay [1], in assay [2], in [3], in [4], in assay [5] and in assay [6] was “inactive” in each case. Also, the Potency result in [7] and in [8] was “inactive” in each case. Moreover, the result in [9] was inactive.

Regarding `CCCCCCCCCO`, the Potency entry in [1], in assay [2], in [3], in assay [4], in assay [6] and in assay [7] was “inactive” in each case. Besides, the Potency result in assay [8] was “inactive”. The molecule was classed as inactive in assay [9].

As for `COCCO`, the Potency result in assay [1], in assay [2], in assay [3], in assay [4], in assay [6] and in assay [10] was “inactive” throughout. The Potency result in assay [7] and in [8] was “inactive” each time. The molecule was classed as inactive in assay [9].

`O=c1c2ccccc2nnn1CCl`: the Potency entry in [1], in assay [2], in assay [3], in [4], in assay [5] and in assay [7] was “inactive” each time. In [8], the Potency entry was “inactive”. For the same molecule, in [9], the molecule was called inactive.

Regarding `CC(=O)/C=C/C1C(C)=CCCC1(C)C` (stereo not given), the Potency result in assay [1], in assay [2], in assay [3], in assay [4], in assay [6] and in [10] was “inactive” in each case. Further, the Potency entry in assay [7] and in assay [8] was “inactive” throughout. The molecule was classed as inactive in assay [9].

`O=C(NN1CCCC1)NS(=O)(=O)c1ccc(Cl)cc1`: the Potency result in assay [1], in [2], in assay [3], in assay [4], in assay [5] and in assay [10] was “inactive” in each case. In addition, the Potency entry in [7] and in [8] was “inactive” in each case. In [9], the call was inactive.

As for `C=CC(=O)OCCOC(=O)CCC(=O)O`, the Potency was 61.1 µM (active) in [1] and 54.9 µM (active) in assay [4]. The Potency result in assay [2], in assay [3], in assay [5], in assay [6], in [7] and in assay [8] was “inactive” throughout. In [9], the result was inactive.

For `C[Si](C)O[Si](C)(C)O[Si](C)(C)O[Si](C)C`, the Potency entry in [1], in assay [2], in assay [3], in assay [4], in assay [5] and in [10] was “inactive” throughout. The Potency result in assay [7] and in assay [8] was “inactive” in each case.

Regarding `CCCCCOC(=O)COc1cc(N2C(=O)C3=C(CCCC3)C2=O)c(F)cc1Cl`, the Potency result in assay [1], in assay [2], in assay [3], in assay [4], in assay [6] and in assay [7] was “inactive” each time. Besides, the Potency result in assay [8] was “inactive”. Besides, the call in [9] was inactive.

`CCOc1nc2cccc(C(=O)O)c2n1Cc1ccc(-c2ccccc2-c2nn[nH]n2)cc1`: the Potency entry in [1], in [2], in [3], in assay [4], in assay [5] and in [6] was “inactive” each time. Also, the Potency result in assay [7] and in [8] was “inactive” each time. Moreover, the outcome in assay [9] was inactive.

With `Cn1c(NCCN(CCO)CCCc2ccc([N+](=O)[O-])cc2)cc(=O)n(C)c1=O`, the Potency entry in assay [1], in assay [2], in [3], in assay [4], in [6] and in assay [10] was “inactive” in each case. Further, the Potency entry in [7] and in assay [8] was “inactive” in each case.
